# Results as given in ChEMBL document CHEMBL4513216, “Probing the Open Global Health Chemical Diversity Library for Multistage-Active Starting Points for Next-Generation Antimalarials” (ACS Infect Dis, 2020).
# The campaign covered roughly 69,000 compounds. About 8,600 (12%) showed an effect of 50% or more. For the sample, strong results were picked, then their nearest neighbours and some compounds at random.
# System: Plasmodium berghei
# Assay: Screen against P. berghei liver stage (PbLuc), transformed with Luciferase, at 10uM
# Type: functional, HepG2
# Details: tested at 10 uM
row,Structure (SMILES),INHIBITION
1,CC(=O)N1C[C@H](NC(=O)c2cscn2)[C@@H]2OCCC[C@@H]21,42.6%
2,CC(C)N(CC1CCCN(Cc2ccon2)C1)C(=O)OC(C)(C)C (configuration not stated),39.9%
3,OCCn1nccc1C1CCN(CCOc2cccc(F)c2)CC1,31.9%
4,COc1cccc(CC(=O)N2CCCC(c3n[nH]c4nccnc34)C2)c1 (configuration not stated),2.71%
5,Nc1nc2c(c(=O)[nH]1)CCN(C(=O)c1ccccc1N1CCCC1)C2,8.24%
6,CCc1nnc2n1CCN(CC(=O)Nc1cc(C)nn1C)C2,45.6%
7,CCc1c(C(=O)NC2CCS(=O)(=O)C2)cnn1-c1ccc(C)cc1 (configuration not stated),-17%
8,Cc1cc2n(n1)CC(CNC1CCN(Cc3ccccn3)CC1)CN2 (configuration not stated),50.2%
9,Cn1c(N)c2c(=O)n(C)c(-c3ccc(Cl)cc3)cc2c(C#N)c1=O,-26.3%
10,CN(C)c1cccc(C(=O)N2CCCC2c2ncc3c(n2)CCNC3)c1 (configuration not stated),-16.7%
11,O=C(c1cc(=O)c(OCc2ccccc2F)co1)N1CCCC1,-51.9%
12,COc1ccc(C(=O)N2C[C@@H](c3ccccc3)[C@@H]3NCCCC[C@@H]32)cc1,15.9%
13,CC(C)c1nnc2n1CCN(C(=O)c1ccnc(-n3ccnc3)c1)C2,31.2%
14,O=C(CN1CCCCC1Cn1cncn1)NCCc1ccc(F)cc1 (configuration not stated),43.4%
15,CCS(=O)(=O)NC(CCSC)C(=O)Nc1cc(F)ccc1C (configuration not stated),67.1%
16,CC(NCC1=Cc2cc(Cl)ccc2OC1)c1nnc2n1CCCC2 (configuration not stated),0.139%
17,COc1ncc(-c2ccc(O)cc2)c(OC)n1,27.6%
18,Cc1nc(CN2CCC(c3nc4ccccc4n3C)CC2)co1,42.3%
19,COc1ccccc1CN1CCCC2(Cc3ccccc3CNC2=O)C1 (configuration not stated),11%
20,CCN(CC)C(=O)N1CCN(CCc2ccncc2)CC1,15.5%
21,Cc1ccc(OCc2occc2C(=O)O)cc1,64.1%
22,CN1CCC/C1=N\S(=O)(=O)c1ccc(NC(=O)c2ccc(Cl)cc2)cc1,15.6%
23,CCc1nc(CN2CCCN(c3nccs3)CC2)no1,22.5%
24,COc1cccc2c1ccn2CC(=O)N1CCCC(C(=O)O)C1 (configuration not stated),31.7%
25,O=C(CN1CCOCC1)Nc1cc(C(F)(F)F)ccc1-n1cccc1,42.6%
26,CCc1[nH]ncc1C(=O)N1CCOC(c2nc(C)n[nH]2)C1 (configuration not stated),25.6%

row,Structure (SMILES),INHIBITION
1,COc1ncccc1CN1C[C@H]2CCN(c3ncccn3)C[C@H]2C1,56.4%
2,O=C(Nc1cccnc1)[C@H]1C[C@@H]2CCN(c3nncs3)C[C@H]2O1,-13.2%
3,Cc1nc(-c2ccccc2)n(CC(=O)NC2CCCC2)n1,7.27%
4,CCN(C)S(=O)(=O)c1ccc(Cl)cc1C#N,33.2%
5,Cn1cnc2cc(C(=O)NS(=O)(=O)CC3CCCC3)ccc21,-20.6%
6,O=C(NCCNC(=O)c1ccc(Cl)cc1)NCCn1cccc1,-11.9%
7,CCN1CCC2(CC1)CC(NC(=O)c1c[nH]cn1)c1ccccc1O2 (configuration not stated),44.8%
8,CC(C)C[C@H](N)c1nnc(SCC(N)=O)o1,-21.4%
9,Fc1ccc(CN2CCCC(Cn3cncn3)C2)c2ncccc12 (configuration not stated),-44.8%
10,CN(C)CCOCc1nnc2n1CCN(Cc1ccoc1)CC2,0.618%
11,CCn1nc(C)c(CNC(=O)NCC(C)(O)c2ccc(C)o2)c1C (configuration not stated),-8.5%
12,COc1ccc2nnc(CCCC(=O)NCc3ccccc3)n2n1,44.4%
13,Cc1nnnn1-c1cc(NCc2cc(C#N)ccc2F)ccc1F,32.3%
14,c1cc(CNc2ncc(-c3cnccn3)c(C3CC3)n2)ccn1,75.9%
15,Nc1nc(CN2CCOC(Cn3cccn3)C2)nc2ccccc12 (configuration not stated),1.75%
16,Cc1ccccc1OCCC(=O)NC(C)c1nnc2n1CCCCC2 (configuration not stated),28.8%
17,COc1ccc(CN(C)CCS(=O)(=O)c2ccc(Cl)cc2)cc1OC,68.8%
18,COCCC(=O)N1C[C@@H](c2ccc(F)c(F)c2)[C@@]2(CCCC(=O)N2)C1,17.4%
19,N#Cc1ccccc1CN1C[C@H]2CC[C@@H](C1)N(Cc1cscn1)C2=O,6.8%
20,COc1ccc(C(=O)N(Cc2cnn(C)c2)C(C)C)cc1OC(F)F,33.3%
21,CCCN1CCC(CNC(=O)C2(c3cc(C)cc(C)c3)CCC2)C1 (configuration not stated),25.1%
22,O=c1[nH]c(NC2CCCC2)nc2nccc(-c3cccs3)c12,52.2%
23,CS(=O)(=O)NC[C@]12COC[C@H]1CN(C(=O)C1CC=CC1)C2,23.1%
24,COCC(=O)N1CC[C@@H]2O[C@H](COCc3ccncc3)CC[C@@H]21,33.5%
25,CNc1cc(CNC(=O)c2cccnc2)nc(-c2ccncc2)n1,27.8%
26,COc1ccc2c(c1)Cc1c-2nc(N)c(C#N)c1C1CCOC1 (configuration not stated),73.9%
